The source of these data is PubChem BioAssay AID624481 (The Scripps Research Institute Molecular Screening Center, 2012).

A number with no mark means an inactive call. Active and inactive are the calls of the source. Rule as the data show it: active = inhibition above about 50%; inactive = the rest.

The target of the test is Prolyl endopeptidase-like (Mus musculus) (UniProt Q8C167). Kind of test: mouse PREPL enzyme inhibition by screening hits – biochemical, gel-based competitive ABPP, fluorescence, HTS hits, PREPL inhibitor project (AID 624481). The note with it: purified mouse PREPL, at 20 µM, hits give high values.
Sequence of Prolyl endopeptidase-like (Mus musculus) (Q8C167 whole entry, looked up): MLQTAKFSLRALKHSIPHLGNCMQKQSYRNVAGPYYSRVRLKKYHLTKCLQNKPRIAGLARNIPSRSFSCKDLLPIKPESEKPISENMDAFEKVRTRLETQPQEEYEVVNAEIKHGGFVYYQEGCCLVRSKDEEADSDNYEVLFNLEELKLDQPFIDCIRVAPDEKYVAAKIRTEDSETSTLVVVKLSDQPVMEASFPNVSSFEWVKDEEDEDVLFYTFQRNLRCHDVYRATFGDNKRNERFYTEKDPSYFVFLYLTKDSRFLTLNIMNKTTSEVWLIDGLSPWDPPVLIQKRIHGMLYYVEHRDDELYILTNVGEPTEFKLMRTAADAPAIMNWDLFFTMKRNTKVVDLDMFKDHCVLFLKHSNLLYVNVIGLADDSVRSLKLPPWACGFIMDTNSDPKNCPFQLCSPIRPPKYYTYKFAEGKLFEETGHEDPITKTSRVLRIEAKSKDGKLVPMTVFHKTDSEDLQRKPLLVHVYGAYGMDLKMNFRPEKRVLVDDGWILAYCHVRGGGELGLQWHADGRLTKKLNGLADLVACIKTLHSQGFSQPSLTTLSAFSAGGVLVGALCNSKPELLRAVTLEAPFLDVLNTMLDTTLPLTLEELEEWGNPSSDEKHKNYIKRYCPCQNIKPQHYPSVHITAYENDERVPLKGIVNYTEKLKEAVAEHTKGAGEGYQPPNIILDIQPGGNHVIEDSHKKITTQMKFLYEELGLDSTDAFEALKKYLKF
Consider `C#CCOCCOCCOCCNc1nc(N2CCN(C(=O)CCCCCCCCCCNC(=O)[C@H]([C@@H](C)CC)n3cc(CCCCN=C(N)N)nn3)CC2)nc(N2CCN(C(=O)CCCCCCCCCCNC(=O)[C@H](CO)n3cc(CCCCCN)nn3)CC2)n1`, for which the inhibition is -38%. With `COc1ccc(N2CCN(c3nc4c(C)cccn4c(=O)c3/C=C(\C#N)C(N)=O)CC2)cc1` the figure was -53%. `Cc1ccc2c(CC(=O)Nc3ccc(N4CCN(C)CC4)cc3C)coc2c1`: the inhibition was -3%. To `Nc1nn(-c2ccccc2)c(N)c1N=Nc1cccc(F)c1` belongs 0%; to `COc1ccc(C(=O)c2coc3ccc(O)c(CN4CCOCC4)c23)cc1`, -78%.

With `CC(=O)Nc1ccc(C(=O)Cn2c3[n+](c4c(F)c(F)ccc42)CCCCC3)cc1`, the inhibition was -42%. To `COc1ccc(C(=O)c2coc3ccc(O)c(CN4CCCC4)c23)cc1` belongs -31%; to `C#CCOCCOCCOCCNc1nc(N2CCN(C(=O)CCCCCCCCCCNC(=O)[C@H]([C@@H](C)CC)n3cc(CCCCCN)nn3)CC2)nc(N2CCN(C(=O)CCCCCCCCCCNC(=O)[C@H](CO)n3cc(CCCCCN)nn3)CC2)n1`, -61%; to `COc1ccc(Nc2nc(N3CCCC3)c3ccccc3n2)cc1`, -50%. In the case of `COc1ccc(C(CCNCc2ccc(N(C)C)cc2)c2ccccc2)cc1` (centres undefined), the inhibition is -124%. With `Cc1cccc(OCC(=O)Nc2ccc(N3CCN(C(=O)c4ccccc4)CC3)cc2)c1` the figure was -12%. To `Cc1cccc(C2CC(c3ccc(F)cc3)Nc3nc(N)nn32)c1` (centres undefined) belongs -26%. `CN1CCc2c(sc3c2C(=O)NC(c2cn(Cc4ccccc4)c4ccccc24)N3)C1` (centres undefined): the inhibition is 7%. With `Cc1ccc(S(=O)(=O)Nc2ccc3c(c2)CC(=O)N([C@H](C)CO)C[C@H](C)[C@H](CN(C)Cc2ccc4c(c2)OCO4)O3)cc1` the figure was 9%; with `COc1ccc(Cn2c(SCc3ccccc3C)nc3cc(OC)c(OC)cc3c2=N)cc1`, 52% (active). In the case of `Cc1cccc(OCC(=O)Nc2ccc(N3CCN(C(=O)c4ccco4)CC3)cc2)c1`, the inhibition was -15%. To `C=CC[n+]1c(/C=C2\C=Cc3cc(C)ccc3N2CC)ccc2ccccc21` belongs -26%; to `CN(CC(=O)Nc1ccc(Cl)cc1)C(=O)c1cccc(S(=O)(=O)N2CCN(Cc3ccccc3)CC2)c1`, 1%. To `Cc1noc(C)c1S(=O)(=O)Nc1ccc2c(c1)C(=O)N([C@H](C)CO)C[C@H](C)[C@@H](CN(C)C(=O)Nc1ccc(C(F)(F)F)cc1)O2` belongs -1%; to `CCn1c2ccccc2c2cc(CNCc3ccc(OC)cc3OC)ccc21`, -93%. With `C[C@H]1CN([C@@H](C)CO)C(=O)Cc2cc(NC(=O)CCN3CCOCC3)ccc2O[C@@H]1CN(C)Cc1ccc(Oc2ccccc2)cc1` the figure was -27%; with `CCc1ccc(CNc2ccc3c(c2)ncn3C(C)(C)C)cc1`, -36%; with `Cc1ccccc1C(=O)N1CCN(c2ccc(NC(=O)CSc3ccc(Cl)cc3)cc2)CC1`, -27%. Take `COc1cc2c(cc1OC)C(Cc1ccc(O)c(Oc3ccc(C[C@H]4c5cc(OC)c(OC)cc5CCN4C)cc3)c1)N(C)CC2` (some centres undefined): the inhibition is 66% (active).

As for `COc1ccc(N2CCN(c3nc4c(c(=O)n(C)c(=O)n4C)n3Cc3ccccc3)CC2)cc1`, the inhibition is -47%. Turning to `COc1ccc(NCc2nn(CC(=O)c3ccc(Br)cc3)c3[n+]2CCCCC3)cc1`, the inhibition was -48%. To `CCN(CC)CCNc1ccc(CO)c2sc3ccccc3c(=O)c12` belongs -23%; to `CC(C)C[C@@H]1CN=C(N)N1C[C@@H]1CCCN1C[C@@H](C(C)C)N1C[C@@H](Cc2ccccc2)N(CCc2ccc(Cl)c(Cl)c2)C1=N`, -72%. As for `O=C(CN1CCN(c2ccc(O)cc2)CC1)Nc1cc([N+](=O)[O-])ccc1Cl`, the inhibition is -53%. To `CCN(C(=O)CN1CCN(S(=O)(=O)c2cc(Cl)ccc2Cl)CC1)c1c(N)n(Cc2ccccc2)c(=O)[nH]c1=O` belongs 99% (active); to `COc1ccc(-[n+]2c(C)cc(/C=C3\Sc4ccccc4N3C)cc2C)cc1`, -11%. With `Cc1cc(OCC(=O)Nc2ccc(N3CCN(C)CC3)cc2)ccc1Cl` the figure was -14%; with `CCOc1ccc(CCNC(=O)c2ccc3c(=O)[nH]c4c(C(=O)NC(C)C)sc(=S)n4c3c2)cc1`, 14%. To `COc1ccc(C2CC(c3cccc(OC)c3)n3nc(N)nc3N2)cc1` (centres undefined) belongs -18%.
